Assay results as given in PubChem BioAssay (NCATS).
Results filed as inconclusive are left out. Unmarked numbers belong to inactive results. Calls follow the shape of the dose curve; as a rule, active = well fitted inhibition curve with a large enough effect; inconclusive = small, poorly fitted or top-dose-only effect; inactive = no such curve, though single readings can be large or run the other way.

The compounds below were run against Rap guanine nucleotide exchange factor 3 (Homo sapiens) (UniProt O95398) (assay: Counterscreen qHTS for antagonist of cAMP-regulated guanine nucleotide exchange factor 3 (EPAC1) (AID 1645888;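 also: fluorescence loss as bound BODIPY-GDP is released from Rap1B; % of control where 0% means no effect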)). Settings: Rap1B-BODIPY-GDP nucleotide exchange, fluorescence; series mostly up to 154 µM; activity change, negative = inhibition: at the top concentration.
Chain of Rap guanine nucleotide exchange factor 3 (Homo sapiens) (O95398 whole entry, looked up): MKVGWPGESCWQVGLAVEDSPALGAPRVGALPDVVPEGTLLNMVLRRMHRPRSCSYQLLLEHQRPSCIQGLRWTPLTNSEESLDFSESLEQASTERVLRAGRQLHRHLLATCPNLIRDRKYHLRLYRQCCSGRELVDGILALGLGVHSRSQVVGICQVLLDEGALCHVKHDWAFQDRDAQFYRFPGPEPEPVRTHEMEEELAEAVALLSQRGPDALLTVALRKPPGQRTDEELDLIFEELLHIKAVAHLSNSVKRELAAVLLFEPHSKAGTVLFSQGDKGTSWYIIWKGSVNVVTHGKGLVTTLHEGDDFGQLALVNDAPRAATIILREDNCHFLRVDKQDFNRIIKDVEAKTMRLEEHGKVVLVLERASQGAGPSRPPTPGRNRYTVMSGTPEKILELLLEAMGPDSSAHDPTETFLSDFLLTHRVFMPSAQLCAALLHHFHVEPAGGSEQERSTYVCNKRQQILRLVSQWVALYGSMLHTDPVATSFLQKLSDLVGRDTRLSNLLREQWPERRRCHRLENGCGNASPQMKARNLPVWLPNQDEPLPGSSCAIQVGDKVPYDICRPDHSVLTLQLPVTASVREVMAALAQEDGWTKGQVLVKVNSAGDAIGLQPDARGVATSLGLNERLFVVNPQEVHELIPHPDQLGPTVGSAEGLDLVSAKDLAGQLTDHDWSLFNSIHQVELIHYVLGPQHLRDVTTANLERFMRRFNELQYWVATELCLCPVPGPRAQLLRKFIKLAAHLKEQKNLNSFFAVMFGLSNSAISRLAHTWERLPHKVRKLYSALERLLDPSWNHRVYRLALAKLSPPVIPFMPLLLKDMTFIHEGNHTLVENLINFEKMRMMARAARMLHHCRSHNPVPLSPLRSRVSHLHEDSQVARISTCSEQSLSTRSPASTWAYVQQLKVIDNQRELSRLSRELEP
Summary of the method: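 Rap1B–BODIPY-GDP (250 nM) with 50 uM GDP; compounds pin-transferred to 9.74 nM–152 uM final (activator) or from 7.32 nM upwards (inhibitor). Fluorescence Ex/Em 480/540 nm read at 5 and 30 min, then after adding cAMP or buffer, at room temperature.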

Compound	activity change, negative = inhibition
O=C1S/C(=C\c2ccc(O)c([N+](=O)[O-])c2)C(=O)N1c1ccccc1Cl	-8.85%
O=C(NCCCn1ccnc1)c1cc(-c2cccnc2)nc2ccc(Br)cc12	-4.35%
COC(=O)C1=C(C)N(Cc2ccco2)C(=O)/C1=C\c1ccc(N(C)C)cc1	20%
Cc1ccc(NC(=O)c2cccc(NC(=O)/C=C/c3ccco3)c2)cc1C	-4.44% [at 30.8 µM]
Cc1cc(Br)c2c(c1)C(O)(N1CCCCC1C)C(=O)N2 (stereo unspecified)	-0.193% [at 30.8 µM]
CCCCNC(=O)Cn1nc(N2CCN(c3ccccc3OC)CC2)ccc1=O	33.4%
CC(=O)c1c(C(C)=O)c(C)n(-c2nc(-c3ccccc3)c(C)s2)c1C	-1.29%
COc1ccccc1OCC(=O)Nc1cccc(S(=O)(=O)NC2=NCCCCC2)c1	8.81%
CN(C(=O)COC(=O)/C=C/c1ccc2c(c1)OCO2)c1c(N)n(Cc2ccccc2)c(=O)[nH]c1=O	-6.7%
CCOc1ccc(/C=C/C(=O)c2cc(Br)ccc(=O)c2O)cc1	-13.8%
Cc1ccc(Sc2ccc(S(=O)(=O)Nc3ccc(C(=O)O)cc3)cc2)cc1C	-5.48%
